# Compound activity (PubChem)
# A selection: hits, their analogues and other compounds. The true share with any hit is near 7%.
# PI5P4Ka inh: qHTS for Inhibitors of phosphatidylinositol 5-phosphate 4-kinase (PI5P4K) | PI5P4Kalpha enzyme, ADP-Glo luminescence, 60 min; stronger effect = lower value | max response, % | AID 652105, 2013 | 330,000 tested, 1.2% active; active means max response of -50% or lower; inconclusive means between -30% and -50%; inactive means -30% or higher; further: value at the top dose of about 77 µM; on the % scale 0 is the no-effect control and ±100 the full control effect
#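 Single end-point luminescence (ADP-Glo) quantified ADP from PI5P4Kalpha turnover; ATP 5 microM final, 1 h at RT, 0.1% CHAPS and 0.28 mM EGTA in HEPES pH 7.4.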
# PLK1 PBD inh: qHTS for Inhibitors of PLK1-PDB (polo-like kinase 1 - polo-box domain): Primary Screen | Plk1 PBD binding of FITC phosphopeptide, fluorescence polarization | Potency, µM, inactives show max response, negative = inhibition, actives largely listed as inhibitors | 360,000 tested, 2.8% active; further: potency means the concentration at half of the fitted maximal effect; series mostly up to about 57 µM; on the % scale 0 is the no-effect control and ±100 the full control effect; nearly all actives have a fitted effect of over 65% in size
# JMJD2A Tudor: qHTS Assay for Inhibitors of JMJD2A-Tudor Domain | Lysine-specific demethylase 4A (Homo sapiens), O75164 | AlphaScreen JMJD2A-Tudor / H3K4me3 peptide binding | Potency, µM (top dose mostly 114 µM), for inactives: at the highest dose activity change, negative = inhibition, usual class: inhibitors | 390,000 tested, 4.4% active | AID 504339, 2011; further: potency means the concentration at half of the fitted maximal effect; on the % scale 0 is the no-effect control and ±100 the full control effect; nearly all actives have a fitted effect of over 50% in size
# HP1b binding inh: HTS for Inhibitors of HP1-beta Chromodomain Interactions with Methylated Histone Tails. AID 540317, 2011. AlphaScreen HP1-beta / biotin-H3K9me3 peptide binding. Potency, µM (top dose mostly 114 µM), for the others: at the highest dose activity change, negative = inhibition, most hits filed as inhibitors. 390,000 tested, 0.56% active; further: potency means the concentration at half of the fitted maximal effect; nearly all actives have a fitted effect of over 70% in size
#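 HP1-beta protein (50 nM final) preincubated 30 min at room temperature with biotinylated H3(1-18)K9me3 peptide (50 nM) in PBS pH 7.4, 0.01% Tween-20, then compound added for 30 min. AlphaScreen streptavidin donor/nickel chelate acceptor beads (10 ug/mL final), 30 min dark, luminescence read.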
# BAZ2B block: qHTS Assay for Inhibitors of BAZ2B; AlphaScreen BAZ2B-H3K14Ac peptide displacement; Potency, µM (doses to about 114 µM), without a hit: at the top dose activity change, negative = inhibition, most hits filed as inhibitors; 360,000 tested, 4.4% active; further: potency means the concentration at half of the fitted maximal effect; on the % scale 0 is the no-effect control and ±100 the full control effect; nearly all actives have a fitted effect of over 60% in size
# Target sequence (Q9UIF8 whole entry, looked up): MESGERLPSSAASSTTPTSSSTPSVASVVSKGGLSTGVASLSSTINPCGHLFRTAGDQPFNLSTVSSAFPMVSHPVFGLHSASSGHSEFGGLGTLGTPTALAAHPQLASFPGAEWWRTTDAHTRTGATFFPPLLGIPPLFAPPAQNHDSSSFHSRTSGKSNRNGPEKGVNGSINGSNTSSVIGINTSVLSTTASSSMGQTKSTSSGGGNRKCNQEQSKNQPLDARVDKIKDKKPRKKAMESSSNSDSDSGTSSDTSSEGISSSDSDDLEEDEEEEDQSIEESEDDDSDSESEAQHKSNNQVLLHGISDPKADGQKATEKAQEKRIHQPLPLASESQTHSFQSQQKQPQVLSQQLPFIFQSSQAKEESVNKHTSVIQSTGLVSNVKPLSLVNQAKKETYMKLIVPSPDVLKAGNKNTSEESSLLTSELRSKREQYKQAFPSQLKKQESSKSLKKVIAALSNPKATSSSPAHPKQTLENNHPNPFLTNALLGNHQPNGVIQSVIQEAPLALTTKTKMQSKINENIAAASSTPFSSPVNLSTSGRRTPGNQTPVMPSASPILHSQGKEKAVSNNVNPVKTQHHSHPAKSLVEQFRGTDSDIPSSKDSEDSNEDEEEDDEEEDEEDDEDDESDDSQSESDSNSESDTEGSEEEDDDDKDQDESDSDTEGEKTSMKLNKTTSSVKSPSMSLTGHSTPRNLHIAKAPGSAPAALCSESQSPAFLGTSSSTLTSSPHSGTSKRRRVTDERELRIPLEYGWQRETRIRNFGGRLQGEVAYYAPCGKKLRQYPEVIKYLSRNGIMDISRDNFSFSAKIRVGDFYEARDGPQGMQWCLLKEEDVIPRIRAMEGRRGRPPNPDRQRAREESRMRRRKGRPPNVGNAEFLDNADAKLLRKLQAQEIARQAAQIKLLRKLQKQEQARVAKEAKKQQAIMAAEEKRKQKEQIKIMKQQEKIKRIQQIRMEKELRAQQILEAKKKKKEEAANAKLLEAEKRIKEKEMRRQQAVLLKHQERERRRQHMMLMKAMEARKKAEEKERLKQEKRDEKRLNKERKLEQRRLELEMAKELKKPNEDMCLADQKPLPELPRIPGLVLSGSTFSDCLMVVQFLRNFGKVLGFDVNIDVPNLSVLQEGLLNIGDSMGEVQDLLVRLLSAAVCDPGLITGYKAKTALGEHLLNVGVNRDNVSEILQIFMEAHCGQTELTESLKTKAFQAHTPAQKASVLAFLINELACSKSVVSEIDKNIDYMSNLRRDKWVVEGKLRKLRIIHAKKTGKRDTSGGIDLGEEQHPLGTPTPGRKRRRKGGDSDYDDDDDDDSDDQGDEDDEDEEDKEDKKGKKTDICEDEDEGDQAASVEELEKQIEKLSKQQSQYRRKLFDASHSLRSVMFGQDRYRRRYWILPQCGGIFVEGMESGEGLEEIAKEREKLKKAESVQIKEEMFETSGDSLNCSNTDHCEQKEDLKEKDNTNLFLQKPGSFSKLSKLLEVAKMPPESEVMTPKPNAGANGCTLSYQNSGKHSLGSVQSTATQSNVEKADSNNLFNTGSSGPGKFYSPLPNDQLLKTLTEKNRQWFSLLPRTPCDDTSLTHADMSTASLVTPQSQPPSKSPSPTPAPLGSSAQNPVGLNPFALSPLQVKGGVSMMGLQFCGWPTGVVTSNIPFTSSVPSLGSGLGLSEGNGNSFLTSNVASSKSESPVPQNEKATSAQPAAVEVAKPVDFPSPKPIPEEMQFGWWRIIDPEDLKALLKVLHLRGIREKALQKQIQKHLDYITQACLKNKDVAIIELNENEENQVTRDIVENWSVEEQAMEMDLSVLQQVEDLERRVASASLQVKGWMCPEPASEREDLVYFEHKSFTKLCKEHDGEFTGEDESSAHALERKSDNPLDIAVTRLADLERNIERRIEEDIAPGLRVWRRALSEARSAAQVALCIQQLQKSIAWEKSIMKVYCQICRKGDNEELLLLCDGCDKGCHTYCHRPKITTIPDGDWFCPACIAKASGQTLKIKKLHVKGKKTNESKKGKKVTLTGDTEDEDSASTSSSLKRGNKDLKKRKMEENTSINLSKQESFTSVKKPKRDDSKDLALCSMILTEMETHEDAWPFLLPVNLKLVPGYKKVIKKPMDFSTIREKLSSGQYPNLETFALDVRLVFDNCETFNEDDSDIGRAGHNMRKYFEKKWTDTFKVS
#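 Compounds, titrated to a top concentration of 110 uM, were incubated 30 min at room temperature with preformed BAZ2B/acetyl-K14 H3 peptide complex (50 nM each). Proximity signal was measured by AlphaScreen after 20 min with beads.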
# GCN5L2 inh: qHTS Assay for Inhibitors of GCN5L2; Histone acetyltransferase KAT2A (Homo sapiens), Q92830; GCN5L2 HAT assay, ThioGlo1 CoA-SH fluorescence; Potency, µM (top dose mostly 58.9 µM), without a hit: at the highest dose activity change, negative = inhibition, most hits filed as inhibitors; 390,000 tested, 0.21% active; further: potency means the concentration at half of the fitted maximal effect; on the % scale 0 is the no-effect control and ±100 the full control effect
#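 qHTS, 1536-well. 20nM enzyme, pH 7.5 HEPES/EDTA/Tween-20 buffer; 15 min compound preinc., RT. Start: 75uM H3(1-25), 70uM AcCoA, 50uM ThioGlo1. Read Ex340/Em540 at t=0 (autofluorescence flag) and t=20 min.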
# ADP-Glo interf: qHTS for Inhibitors of PI5P4K: ADP-Glo counter assay | shares compounds with PI5P4Ka inh | ADP-Glo detection counter-screen, luciferase luminescence, no enzyme | Potency, µM (series often up to 76.9 µM), for the others: top-dose activity change, negative = inhibition, hits mostly inhibitors | 1,100 tested, under 10 active | AID 743285, 2014
# * marks the source's active call; other numbers are inactive results; ? = inconclusive; nt = no result shown; [ ] = another dose, or the depositor's remark. Unless noted, the call rests on the fitted dose curve; in most records, active means well fitted curve in the direction sought with a large enough effect; inconclusive means small, poorly fitted or top-dose-only effect, or another doubt; inactive means no such curve, though single readings can be large; an effect the other way counts as inactive or inconclusive.
SMILES,PI5P4Ka inh,PLK1 PBD inh,JMJD2A Tudor,HP1b binding inh,BAZ2B block,GCN5L2 inh,ADP-Glo interf
O=S(=O)(Nc1nc(-c2ccccc2)cs1)c1cc(Cl)ccc1Cl,-51*,?,?,-26%,?,?,-2%
Cc1c(/C(O)=C2/C(=O)C(=O)N(CCN3CCOCC3)C2c2cccs2)cnn1-c1ccccc1 (centres undefined),-10,-5%,-3%,24%,?,-4%,nt
COc1ccc(S(=O)(=O)Nc2ccc3c(c2)CCC3)cc1,-67*,3.8µM*,10µM*,-12%,6%,-8%,-4%
Cc1ccc(N[S+](=O)([O-])c2cc3c(cc2CCc2ccccc2)NC(=O)CO3)cc1C,nt,nt,-7%,nt,nt,nt,nt
Clc1ccc(OCc2nc3ccccc3[nH]2)cc1,-3,-5%,-4%,27%,1%,-6%,nt
O=C(NCC(c1ccco1)N1CCCC1)c1cc2ccccc2s1 (centres undefined),-4,-7%,-22%,19%,2%,2%,nt
COc1ccccc1CNC(=O)CC(c1ccc(C)cc1)N1Cc2ccccc2C1=O (centres undefined),nt,nt,-11%,22%,-19%,-3%,nt
CC(C)(C)c1csc(NC(=O)c2ccc3nccnc3c2)n1,-52*,-28%,-24%,-9%,-38%,-14%,-5%
O=C(NCc1ccco1)C1Cc2c(-c3cccc(F)c3)ccnc2O1 (centres undefined),-65*,-11%,nt,nt,nt,nt,-4%
O=C(O)C1Nc2c(Cl)cc(Cl)c(Cl)c2C2C=CCC12 (centres undefined),-76*,24µM*,56µM*,?,nt,nt,0%
O=C(c1cccc(-n2cccc2)c1)N1CCN(S(=O)(=O)c2ccccc2)CC1,-69*,?,5.6µM*,13µM*,8.9µM*,?,3%
CC(C)(C)c1ccc(OCCn2c(CCNC(=O)C3CCCCC3)nc3ccccc32)cc1,nt,nt,-17%[57.1 µM],-3%[57 µM],nt,nt,nt
CCN1C(=O)[C@H]2[C@H]3CN=C(SCc4ccc(Cl)cc4)N3[C@@](CC)(C(=O)OC)[C@H]2C1=O,-2,-8%,-14%,33%,nt,0%,nt
COc1ccccc1Cc1c(-c2ccco2)nc2cc(C)c(Br)c(C)n12,-64*,?,nt,nt,nt,nt,-1%
CC(=O)N1CCc2cc(Br)cc(S(=O)(=O)NCCc3ccc(Cl)cc3)c21,nt,nt,2%,48%,2%,-5%,nt
C1=C(c2ccc(-c3ccccc3)cc2)Nc2ncnn2C1c1ccco1 (centres undefined),-56*,4.7µM*,-27%,24%,-12%,?,-11%
COC/C=C/C1=CC2=CC(=O)C(C)(OC(=O)c3cnc4ccccc4n3)C(=O)C2=CN1CC(C)C (centres undefined),-4,-30%,?,-7%,nt,nt,nt
Oc1c(C(c2ccccc2)N2CCOCC2)ccc2ccccc12 (centres undefined),-71*,1.2µM*,10µM*,14µM*,nt,nt,-6%
Cc1cc2nc(-c3ccco3)c(Cc3cccc(Cl)c3)n2c(C)c1Br,-56*,?,nt,nt,nt,nt,-1%
CC(=O)c1sc2nc(-c3ccco3)ccc2c1N,-61*,11µM*,79µM*,?,50µM*,?,1%
COc1cc(/C=N/NC(=O)C2C3CCCCC32C)cc(Br)c1O (centres undefined),5,0%,?,-4%,-32%,-3%,nt
